Screens as filed in PubChem BioAssay.
An excerpt weighted towards active compounds, which were near 3.6% of everything screened.
Epigenetic reg = regulators of epigenetic silencing causing reporter derepression in mouse cells; hit rate 0.2% among 280,000; AID 1865; murine LDR cells, GFP reporter derepression, 30 h; Potency, µM (doses to about 53.9 µM), for inactives: at the highest dose GFP activation, most hits filed as activators; further: % of control where 0% means no effect; nearly all actives have a fitted effect of over 60% in size
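Readout is the number of GFP-expressing murine LDR cells, counted by cytometry following washing. Cells were treated with compound for 30 h at 37 C; the stably integrated CMV-GFP locus is normally silent.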
Sfp inh = Sfp phosphopantetheinyl transferase inhibition; Biochemical Sfp PPTase activity, qHTS; hit rate 3.5% among 310,000; Potency, µM, for inactives: largest response in the series, negative = inhibition, usual class: inhibitors; AID 1490;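 further: the enzyme is Sfp with the accession as filed and its product quenches rhodamine fluorescence; 0% = enzyme reaction without inhibitor and -100% = no enzyme wells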
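Step 1, compound plus 15 nM Sfp-PPTase, 15 min, room temperature. Step 2, add rhodamine-CoA (5 uM) and BHQ-2-YbbR (12.5 uM). Step 3, read 525/598 nm fluorescence at 0 and 30 min.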
KAT2A inh = inhibitors of human GCN5L2 histone acetyltransferase | GCN5L2 HAT assay, ThioGlo1 CoA-SH fluorescence | hit rate 0.21% among 390,000 | Potency, µM (highest dose often 58.9 µM), inactives show at the top dose activity change, negative = inhibition, most hits filed as inhibitors | AID 504327 | Q92830; further: on the % scale 0 is the no-effect control and ±100 the full control effect
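qHTS, 1536-well. 20nM enzyme, pH 7.5 HEPES/EDTA/Tween-20 buffer; 15 min compound preinc., RT. Start: 75uM H3(1-25), 70uM AcCoA, 50uM ThioGlo1. Read Ex340/Em540 at t=0 (autofluorescence flag) and t=20 min.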
KDM4E inh = JMJD2E (human) inhibition; JMJD2E catalytic domain, FDH-coupled NADH fluorescence (FDH is formaldehyde dehydrogenase); Potency, µM (top dose mostly 57.1 µM), for inactives: at the top dose activity change, negative = inhibition, usual class: inhibitors; B2RXH2; hit rate 1.6% among 230,000; active means well fitted inhibition curve with a large enough effect, not every such curve was filed as active; inconclusive means small, poorly fitted or top-dose-only effect, or another doubt; inactive means no such curve, though single readings can be large or run the other way;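 further: 0% = wells with enzyme and -100% = buffer wells without enzyme; nearly all actives have a fitted effect of over 50% in size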
Target sequence (B2RXH2 1-337 limits assumed): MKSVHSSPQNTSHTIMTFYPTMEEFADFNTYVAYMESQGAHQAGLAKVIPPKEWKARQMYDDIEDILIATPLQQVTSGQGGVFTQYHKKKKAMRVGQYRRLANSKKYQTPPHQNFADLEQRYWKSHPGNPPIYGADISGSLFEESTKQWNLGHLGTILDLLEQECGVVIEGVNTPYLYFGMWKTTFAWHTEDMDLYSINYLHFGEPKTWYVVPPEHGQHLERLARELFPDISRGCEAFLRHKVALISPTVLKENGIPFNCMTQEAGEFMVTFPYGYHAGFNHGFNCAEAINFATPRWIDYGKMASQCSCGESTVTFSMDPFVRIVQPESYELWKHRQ
NPSR antagonist = neuropeptide S receptor (human) antagonism, cAMP. Q6W5P4. CHO-NPSR cells, cAMP TR-FRET, antagonist mode. hit rate 1% among 220,000. Potency, µM (doses to about 38.3 µM), inactives show top-dose activity change, negative = inhibition, actives largely listed as inhibitors. AID 1461; further: on the % scale 0 is the no-effect control and ±100 the full control effect; nearly all actives have a fitted effect of over 50% in size
Target sequence (Q6W5P4 whole entry, looked up): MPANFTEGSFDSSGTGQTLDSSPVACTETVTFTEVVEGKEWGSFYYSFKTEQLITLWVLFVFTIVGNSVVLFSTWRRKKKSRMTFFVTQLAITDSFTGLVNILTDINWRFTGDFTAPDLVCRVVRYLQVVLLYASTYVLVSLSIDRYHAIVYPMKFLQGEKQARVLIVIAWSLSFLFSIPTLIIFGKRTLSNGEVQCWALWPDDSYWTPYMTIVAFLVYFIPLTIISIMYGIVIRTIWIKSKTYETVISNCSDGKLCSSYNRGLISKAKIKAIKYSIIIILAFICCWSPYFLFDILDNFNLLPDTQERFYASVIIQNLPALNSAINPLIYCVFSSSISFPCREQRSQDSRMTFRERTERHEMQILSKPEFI
IMPase Li cell = IMPase inhibition in cells with lithium potentiation; CHO-M1 cells, IP1 TR-FRET (IP-One), carbachol + lithium; Potency, µM (highest dose often 59.4 µM), without a hit: at the highest dose activity, negative = IMPase inhibition, actives largely listed as inhibitors; hit rate 0.35% among 210,000;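 further: IP1 builds up when IMPase is blocked and the TR-FRET signal falls; plate controls were basal vehicle for no effect and high inhibitor control for full effect; nearly all actives have a fitted effect of over 50% in size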
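IP1 accumulation measured by competitive TR-FRET in lysed CHO-M1 cells after 30 min compound exposure at 37C, with a small lithium addition to potentiate weak responses. Hill-equation AC50 from ratio and donor-channel data.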
* hit, by the source's call; ? = inconclusive; / = no result shown; ! = not confirmed by another sample; [ ] = another dose, or the depositor's remark. Unless noted, the call rests on the fitted dose curve; in most records, active means well fitted curve in the direction sought with a large enough effect; inconclusive means small, poorly fitted or top-dose-only effect, or another doubt; inactive means no such curve, though single readings can be large; an effect the other way counts as inactive or inconclusive. Potency means the concentration at half of the fitted maximal effect.

SMILES	Epigenetic reg	Sfp inh	KAT2A inh	KDM4E inh	NPSR antagonist	IMPase Li cell
CCCOc1cccc(C(=O)N2CCCCC2CCN2CCCCC2)c1 (centres undefined)	-3%	/	-6%	/	/	/
Cc1ccc(-n2c(C)nc3c(cnn3-c3ccccc3Cl)c2=O)cc1C	0%	0%	-3%[0.501 µM]	3%	-16%[46.1 µM]	11%[38.3 µM]
O=S1(=O)c2ccccc2N=NN1Cc1ccc(Cl)c(Cl)c1	1%	56µM*	/	-4%	-5%[46.1 µM]	-9%[38.3 µM]
COc1cc(CNc2ccc(NC(C)=O)cc2)ccc1OCc1ccccc1C	1%	-4%	2%	7%	-27%	14%
COc1ccc(CN2CCN(C(=O)c3cccnc3)CC2)cc1Br	-1%	79µM*	-4%	?	12%[46.1 µM]	-13%[38.3 µM]
O=C1OC(c2ccccc2)/C(=C(/O)c2ccccc2)C1=O (centres undefined)	2%	-10%	1%	-13%	10%[46.1 µM]	?
CN1C(=O)/C(=C2\SC(=S)N(C(CCC(=O)O)C(=O)O)C2=O)c2ccccc21 (centres undefined)	-2%	-24%	?	13µM*	1%[46.1 µM]	24%
COC(=O)C/C=C\[C@@H](C)[C@@H](/C=N\OC[C@@H](C)[C@H](OCc1ccccc1)C(C)C)OC	1%[10.1 µM]	9%	/	/	/	/
c1ccc(-c2nn3c(Cn4nnc5ccccc54)nnc3s2)nc1	-1%	16µM*	-26%	?	-16%[46.1 µM]	28%[38.3 µM]
O=Cc1s/c(=N\S(=O)(=O)c2ccccc2)n(CCCCl)c1Cl	?	-64%	-11%	3%	10µM*	25%
CN(C1CCCCC1)S(=O)(=O)c1ccc2c(c1)c(=O)c(C(=O)NCCc1ccc(Cl)cc1)cn2C	4%	/	-4%	/	/	/
COc1cc(C2Nc3cccc4cccc(c34)N2)ccc1OC(C)=O	-3%	-30%	-19%	-1%	-12%[46.1 µM]	7%[38.3 µM]
O=C=Nc1ccc(Cl)c(Cl)c1	/	/	/	/	/	-4%
NC1=NC[C@H](Cc2ccc(O)cc2)N1CC1CCCCC1	-1%	26%	-5%	0%	3%	/
c1coc(C2Nc3cccc4cccc(c34)N2)c1	-1%	3.2µM*	-15%	-22%	-7%[46.1 µM]	32%[38.3 µM]
Cc1cc(C)nc(SSc2nc(C)cc(C)n2)n1	/	2.2µM*	?	/	/	/
Cc1cccc(-n2nnnc2S(C)(=O)=O)c1	-4%	/	-1%	/	/	/
Cc1cc(C)c(C#N)c(SCC(=O)N2CCN(Cc3ccccc3)CC2)n1	1%	1%	-1%	-3%	-15%[46.1 µM]	16%[38.3 µM]
C=CSc1sc(Cl)c(N2CCOCC2)c1[N+](=O)[O-]	5%[10.1 µM]	?	-10%	3%	-10%	4%
FC(F)(F)C(Oc1nc(NC2CCCCC2)nc(N2CCOCC2)n1)C(F)(F)F	1%	24%	0%	1%	10µM*	4%[38.3 µM]
N[C@@H](CSS(=O)(=O)O)C(=O)O	1%	45µM*	35µM*!	?	/	-6%
CC(C)c1cccc2c([Si](C)(C)C)c3c(nc12)-c1cccc(=O)n1C3	2%	45µM*	/	?	/	-8%
CCOc1cc(C2C(C#N)=C(N)SC(N)=C2C#N)ccc1OCCN1CCOCC1	5%	-87%	-30%	-26%	-12%[46.1 µM]	?
O=C(O)c1cccc(NC(=O)c2cccc(S(=O)(=O)Nc3cccc(C(=O)O)c3)c2)c1	0%	/	2%	/	/	/
CC1=C(C#N)C(=O)NC(=O)/C1=C\c1ccc(-c2cc(C)c(C)cc2[N+](=O)[O-])o1	-4%	50µM*	?	25µM*	-42%	0%
SMILES	Epigenetic reg	Sfp inh	KAT2A inh	KDM4E inh	NPSR antagonist	IMPase Li cell
CC(C)(C)c1ccc(OCc2ccc(C(=O)N/N=C/c3ccc(O)c(O)c3)cc2)cc1	?	-8%	-7%	?	13µM*	7%
CC1=C(/C=C\C(=O)O)C(C)(C)CCC1	/	/	/	/	/	0%
O=C(O)c1cc(S(=O)(=O)Nc2ccc(O)cc2)ccc1Cl	-3%	/	/	/	/	/
Cc1ccc2nc(N(CCCN(C)C)C(=O)c3ccc(Br)s3)sc2c1	-5%	-1%	-11%	?	-25%	6%
Cc1cnc(C(=O)Nc2ccccc2F)cn1	-6%	-14%	-3%	-4%	-7%[46.1 µM]	-9%[38.3 µM]
COc1ccccc1OCCCCn1c(-c2ccc(Cl)cc2)nc2ccccc2c1=O	-1%	/	-4%	/	/	/
Nc1nc(-c2ccc3c(c2)CCC(=O)N3)cs1	?	40µM*	-6%	1%	9%	-1%
Cc1nn(CCC(N)=S)c2nc(-c3cccs3)cc(C(F)(F)F)c12	0%	22µM*	1%	?	-38%	-4%
COc1ccccc1CNc1nc(-c2ccc(N(C)C)cc2)nc2ccccc12	?	16µM*	-15%	?	/	11%
N#Cc1c(-c2ccccc2)nc(SCC(=O)NC2CCCCC2)[nH]c1=O	2%	14%	-3%	7%	-50%	10µM*
COc1cccc(NC(=O)c2oc3ccccc3c2NC(=O)c2ccc(F)c(F)c2)c1	7%	/	-9%	/	/	/
CN(C)c1nc(N/N=C/c2ccccc2O)nc(Nc2ccc(F)cc2)n1	?	-1%	-24%	28µM*	-42%	17%
Nc1c(S(=O)(=O)O)cc(Nc2ccc(Nc3nc(Cl)nc(Nc4ccc(S(=O)(=O)O)cc4)n3)c(S(=O)(=O)O)c2)c2c1C(=O)c1ccccc1C2=O	0%	/	20µM*	-2%	?	30%
CC(C)CC(=O)NC(=S)Nc1cccc2nsnc12	-3%	?	-2%	?	?	-13%
N#C/C(=C/c1ccc(F)cc1)C(N)=S	5%	35µM*	-11%	1%	0%	-12%
O=C(CS(=O)Cc1ccco1)NCC=CCOc1cc(CN2CCCCC2)ccn1 (centres undefined)	/	-7%	3%	/	/	/
O=[N+]([O-])c1ccc(SCCc2ccccn2)cc1	-1%	?	-3%	-1%	8%	/
COc1ccccc1Nc1nc(-c2cccc([N+](=O)[O-])c2)cs1	-5%	11µM*	-6%	-6%	-8%	/
CCCCCCC(=O)Cc1cc(OC)c(OC)cc1/C=C(/C(C)=O)C(=O)OC	1%[10.1 µM]	12%	/	/	/	/
COCCOC(=O)c1c(-c2ccccc2)c(-c2ccccc2)nn(C)c1=O	3%	/	-7%	/	/	/
Clc1ccc(SCCOCCN2CCCCC2)cc1	-1%	56µM*	-3%	7%	19%	-12%
Nc1ccc(O)c(C(=O)O)c1	0%[16.9 µM]	45µM*	?	?	/	0%
O=c1c2ccccc2sn1-c1ccc(S(=O)(=O)N2CCCC2)cc1	-1%	3.2µM*	0.5µM*	?	-10%[46.1 µM]	1%[38.3 µM]
Cc1nc(N)sc1-c1csc(NCc2ccccc2)n1	3%	40µM*	2%	?	-12%[46.1 µM]	7%[38.3 µM]
